Measurements as given in the supplement of paper PMC11624193, “Coupling cellular drug-target engagement to downstream pharmacology with CeTEAM” (Nature Communications, 2024).
Counter-ions that a name gives are not always drawn. A number with no mark means an inactive call.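 The calls were made as follows: active = log2 fold change beyond 2 SD from the library mean after excluding viability outliers; inactive = within 2 SD.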

Target: PARP1 L713F-nLuc biosensor (HCT116) (UniProt P09874)
Assay: PARP1 L713F-nLuc/akaLuc ratio relative to DMSO control (biosensor stabilization) (fold change); higher = more PARP1 biosensor stabilization (target engagement / stabilizer), active = hit call of the paper
Conditions: stock concentration (mM; final µM = stock mM x 1): 10; 24 h

Chain of PARP1 L713F-nLuc biosensor (HCT116) (P09874 whole entry L713F, looked up): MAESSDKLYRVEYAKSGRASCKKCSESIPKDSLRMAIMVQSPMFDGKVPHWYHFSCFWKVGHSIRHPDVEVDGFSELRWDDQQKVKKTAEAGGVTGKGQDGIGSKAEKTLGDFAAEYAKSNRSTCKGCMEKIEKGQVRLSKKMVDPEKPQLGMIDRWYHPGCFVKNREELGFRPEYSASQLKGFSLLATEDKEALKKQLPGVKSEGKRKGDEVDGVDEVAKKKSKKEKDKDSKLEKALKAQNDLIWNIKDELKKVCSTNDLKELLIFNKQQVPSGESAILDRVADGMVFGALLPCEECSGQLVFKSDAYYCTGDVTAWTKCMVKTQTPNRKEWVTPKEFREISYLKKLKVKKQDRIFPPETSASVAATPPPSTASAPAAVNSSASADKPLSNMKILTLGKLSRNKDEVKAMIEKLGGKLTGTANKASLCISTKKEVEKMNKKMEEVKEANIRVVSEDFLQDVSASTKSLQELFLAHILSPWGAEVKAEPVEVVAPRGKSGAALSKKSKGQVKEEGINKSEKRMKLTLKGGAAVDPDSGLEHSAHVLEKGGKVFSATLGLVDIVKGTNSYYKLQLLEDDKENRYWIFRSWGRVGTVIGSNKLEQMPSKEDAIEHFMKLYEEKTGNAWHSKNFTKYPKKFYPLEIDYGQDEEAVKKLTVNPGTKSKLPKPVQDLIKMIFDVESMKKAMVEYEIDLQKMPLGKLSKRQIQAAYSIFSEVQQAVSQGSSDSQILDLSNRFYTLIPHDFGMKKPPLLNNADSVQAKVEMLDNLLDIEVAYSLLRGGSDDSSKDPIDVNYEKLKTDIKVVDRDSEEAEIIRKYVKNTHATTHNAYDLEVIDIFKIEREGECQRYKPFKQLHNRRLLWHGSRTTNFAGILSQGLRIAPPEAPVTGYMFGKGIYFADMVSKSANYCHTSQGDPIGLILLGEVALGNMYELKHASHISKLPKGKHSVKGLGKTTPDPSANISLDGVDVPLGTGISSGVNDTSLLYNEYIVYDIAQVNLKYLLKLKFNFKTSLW

Row | SMILES | PARP1 L713F-nLuc/akaLuc ratio
1 | COC(=O)Nc1nc2cc(Sc3ccccc3)ccc2[nH]1 [Fenbendazole] | 2.66
2 | COc1ccc(C(NC(=O)c2cnc(-c3cccnn3)[nH]c2=O)c2ccc(OC)cc2)cc1 | 0.884
3 | CC1(C)CN(C(=O)c2ccc(-c3cccc4nc(NC(=O)C5CC5)nn34)cc2)C1 [Solcitinib] | 0.98
4 | NC(=O)c1cc(F)cc2c1C(=O)N(C1CCN(C3CCC(F)(F)CC3)CC1)C2 | 6 (active)
5 | CN1CCC(CNc2ccc3ncc(-c4cccc(OC(F)(F)F)c4)n3n2)CC1 | 1.51
6 | COc1ccc(S(=O)(=O)Nc2cccnc2Nc2ccc(O)cc2)cc1 | 1.28
7 | CN(C)C(=N)NC(=N)N [Metformin (hydrochloride)] | 0.94
8 | CS(=O)(=O)N1CCN(Cc2cc3nc(-c4cccc5[nH]ncc45)nc(N4CCOCC4)c3s2)CC1 [Pictilisib (GDC-0941)] | 0.659
9 | COC(=O)c1ccc2c(c1)nc(NC(=O)c1ccccc1)n2CCCc1ccccc1 | 0.949
10 | O=C(NCCCN1CCCC1)c1cncc(-c2ccccc2N2CCN(CCc3c[nH]c4ccccc34)CC2)c1 | 0.537
11 | N#Cc1cc(F)cc(Oc2ccc(S(=O)(=O)C(F)F)c3c2CC(F)(F)[C@H]3O)c1 | 0.774
12 | Nc1nc(OCc2cc(Br)cs2)c2ncn(CCCCCCCCO[C@@H]3O[C@H](CO)[C@@H](O)[C@H](O)[C@H]3O)c2n1 [O6BTG-octylglucoside] | 0.863
13 | COc1cc2c(NC3CCN(C)CC3)nc(N3CCCN(C)CC3)nc2cc1OCCOCCN(C)C | 1.43
14 | CC1(C)NC(=O)N(c2ccc([N+](=O)[O-])c(C(F)(F)F)c2)C1=O [Nilutamide] | 0.772
15 | CCN(CC)C(=S)SSC(=S)N(CC)CC [Disulfiram] | 0.658
16 | CNCc1ccc(-c2[nH]c3cc(F)cc4c3c2CCNC4=O)cc1 [Rucaparib] | 5.36 (active)
17 | COc1ccc(C(=O)C2CCN(CC(=O)N(Cc3nc4c(c(=O)[nH]3)COCC4)CC3CC3)CC2)cc1 | 1.01
18 | NC(=O)c1ccc(Oc2ccc(C(N)=O)cc2)cc1 | 1.27
19 | C#Cc1cccc(Nc2ncnc3cc4c(cc23)OCCOCCOCCO4)c1 [Icotinib] | 0.808
20 | CN(C)CCCNC(=O)c1ccc(-c2cc(O)c3ncccc3c2)cc1 | 0.5
21 | O=C(CC[C@H](NC(=O)OCc1ccccc1)C(=O)O)NCCCC[C@H](NC(=O)OCc1ccccc1)C(=O)Nc1ccccc1 | 1.06
22 | N#Cc1cc(F)cc(Oc2ccc(S(=O)(=O)C(F)F)c3c2CC(F)(F)C3O)c1 (racemic) | 0.759
23 | COc1cc2c(NC3CCN(C(C)C)CC3)nc(N3CCC(F)(F)CC3)nc2cc1OCCCN1CCCC1 | 1.03
24 | COc1cc2c(cc1OC)-c1c(C)c3ccc(OC)c(OC)c3c[n+]1CC2 [Dehydrocorydaline] | 0.741
25 | O=c1cc(N2CCOCC2)oc2c(-c3ccc4c(c3)OCCO4)csc12 | 0.39
